The target in experiment [1] is Tumor necrosis factor receptor superfamily member 10B (Homo sapiens) (UniProt O14763). Description: viability loss of caspase-8 NB7 cells with TRAIL – with/without TRAIL, luminescence panel, confirmation (AID 651596). Particulars: NB7 neuroblastoma + caspase-8, TRAIL sensitization, NB7 Caspase-8, with TRAIL, mean of runs, at 10 µM, stronger effect = higher value.
Assay in experiment [2]: as above
The conditions noted are these: NB7 neuroblastoma + caspase-8, without TRAIL, NB7 Caspase-8, without TRAIL, mean of runs, at 10 µM.

The source of these data is PubChem BioAssay.

Chain of Tumor necrosis factor receptor superfamily member 10B (Homo sapiens) (O14763 whole entry, looked up): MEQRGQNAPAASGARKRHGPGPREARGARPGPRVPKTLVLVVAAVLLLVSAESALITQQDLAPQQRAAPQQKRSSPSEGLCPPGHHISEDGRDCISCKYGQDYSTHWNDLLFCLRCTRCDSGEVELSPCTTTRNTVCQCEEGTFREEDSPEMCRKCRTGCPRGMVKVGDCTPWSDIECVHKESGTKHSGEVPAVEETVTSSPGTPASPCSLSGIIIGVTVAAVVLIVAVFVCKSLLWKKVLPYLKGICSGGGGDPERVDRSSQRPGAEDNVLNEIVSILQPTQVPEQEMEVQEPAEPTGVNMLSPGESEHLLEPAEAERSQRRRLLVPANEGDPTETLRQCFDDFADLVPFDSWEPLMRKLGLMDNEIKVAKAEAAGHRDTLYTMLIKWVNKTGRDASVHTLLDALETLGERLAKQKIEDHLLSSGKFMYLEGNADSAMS

As to `C#CCSc1nnc(-c2ccc(OC)cc2)o1`, the figures for the activity in experiment [1] and in experiment [2] were 97.1% and 89.3%, respectively.

Regarding `COc1ccc(C(=O)Nn2c(SCC(=O)N3CCC(C)CC3)nc3ccccc3c2=O)cc1`, the activity in experiment [1] worked out at 68.2%; in experiment [2], 67.2%.

In the case of `CCc1ccc(-n2nc3cc(C)c(N)cc3n2)cc1`, the activity in experiment [1] was 64.4%; in experiment [2] it was 51.1%.

For `COc1ccc(N(C(=O)CCl)C(C(=O)NCCc2ccccc2)c2cccs2)cc1Cl` (stereo unspecified), the activity was 98.3% in experiment [1] and 99.1% in experiment [2].

For the molecule `COc1ccc(C(=O)Nc2nnc(SCC(=O)NC3CCCC3)s2)c(OC)c1`, the activity in experiment [1] came to 74.1%; in experiment [2] it was 69.8%.

On to `CC(C)(C)NC(=O)C(c1ccncc1)n1c(-c2ccc(C(F)(F)F)cc2)nc2ccccc21` (stereo unspecified), for which the activity is 74.4% in experiment [1] and 85.8% in experiment [2].

Take `CN(C(=O)c1ccco1)c1nc2c(s1)CCCC2`: the activity in experiment [1] is 58.4%; in experiment [2], 60.5%.

For the molecule `Cc1ccc2nc(-c3ccncc3)cc(C(=O)Nc3ccncc3)c2c1`, the activity is 19.9% in experiment [1] and 6.6% in experiment [2].

For the molecule `O=C1c2ccccc2S(=O)(=O)c2cc(N3CCOCC3)ccc21`, the activity is 73.2% in experiment [1] and 73.9% in experiment [2].

As to `COc1ccc2oc(=Nc3ccccc3)c(-c3nc4ccccc4[nH]3)cc2c1`, the figures for the activity in experiment [1] and in experiment [2] were 52.8% and 55%, respectively.

As to `CCOC(=O)c1sc(NC(=O)c2ccc(OC(C)=O)cc2)nc1C`, the activity in experiment [1] stood at 61.3%; in experiment [2], 57.9%.

Take `COC(=O)c1ccc(NC(=O)C(=O)c2cccn2C)cc1`: the activity was 59.5% in experiment [1] and 51.2% in experiment [2].

Take `Cn1nccc1C(=O)Oc1cccc(/C=N/NC(=O)c2ccccc2O)c1`: the activity is 44.5% in experiment [1] and 13.6% in experiment [2].

Turning to `O=C1CCC(=O)N1c1ccc(-c2nc3ccccc3s2)cc1`, the activity turned out to be 76.8% in experiment [1] and 41% in experiment [2].

Take `Cc1ccc(NC(=O)N2CCc3ccccc32)cc1C`: the activity in experiment [1] was 71.9%; in experiment [2], 66.1%.

As for `O=C(CCl)N(O)c1ccc(C=Cc2ccccc2)cc1`, the values for the activity in experiment [1] and in experiment [2] were 40% and 53.7%, respectively.

In the case of `Clc1ccc(-n2ncc3c(N4CCCC4)ncnc32)cc1`, the activity came to 66.2% in experiment [1] and 53.2% in experiment [2].

For the molecule `COc1cc(/C=N/Nc2nn3cnnc3c3ccccc23)cc(OC)c1OC`, the activity in experiment [1] is 73.9%; in experiment [2], 76.2%.

On to `CC1(C)Cc2c(sc(NC(=O)COc3cccc4ccccc34)c2C#N)C(C)(C)N1`, for which the activity was determined as 85.3% in experiment [1] and 94.1% in experiment [2].

Turning to `Cc1ccc(N(NC(=O)C(O)(c2ccccc2)c2ccccc2)C(=O)CCl)cc1`, the activity amounted to 98.5% in experiment [1] and 97.6% in experiment [2].

For `Nc1nc(N)c2cc(S(=O)(=O)c3ccc4ccccc4c3)ccc2n1`, the activity is 64.9% in experiment [1] and 72.5% in experiment [2].

As to `FC(F)(F)c1cccc(-c2nc3nc(Cl)c(Cl)nc3[nH]2)c1`, the activity stood at 57.3% in experiment [1] and 42.6% in experiment [2].

Consider `O=c1cc(-c2c(F)c(F)c(F)c(F)c2F)oc2ccccc12`, for which the figures for the activity in experiment [1] and in experiment [2] were 98.1% and 92.1%, respectively.

With `COc1ccc(C(=O)/C=C2\C(=O)Nc3ccc(Br)cc32)cc1`, the activity in experiment [1] came to 49.3%; in experiment [2], 77.4%.

As for `O=C(CCl)N(CCCNC(=O)C(F)(F)F)c1ccc([N+](=O)[O-])cc1`, the values for the activity in experiment [1] and in experiment [2] were 98.5% and 98.3%, respectively.

Turning to `CCOC(=O)C1=CCN(S(=O)(=O)c2ccccc2C)C1c1ccc(Cl)cc1` (stereo unspecified), the activity is 10.1% in experiment [1] and -8.28% in experiment [2].

For the molecule `O=C(Nc1ccc2c(c1)OCCO2)c1ccccn1`, the activity amounted to 75.8% in experiment [1] and 69.1% in experiment [2].

Consider `COC(=O)c1c(-c2ccccc2)csc1NC1=NS(=O)(=O)c2ccccc21`, for which the activity in experiment [1] turned out to be 74.7%; in experiment [2], 73.3%.

In the case of `Cc1cc(NC(=O)c2ccc(C(C)(C)C)cc2)no1`, the activity in experiment [1] amounted to 77.8%; in experiment [2] it was 79.9%.

For `CCC1=NN(C(=O)c2cccc(Br)c2)C(O)(c2ccc(Br)cc2)C1` (stereo unspecified), the results for the activity in experiment [1] and in experiment [2] were 19.9% and 22.4%, respectively.

Turning to `C=CCOc1cccc(/C=C/c2nc3ccccc3c(=O)[nH]2)c1`, the activity was found to be 66.8% in experiment [1] and 64.8% in experiment [2].

Turning to `O=C(Nc1nc2ccccc2[nH]1)c1ccccc1O`, the activity in experiment [1] is 63.1%; in experiment [2], 65.9%.

On to `Cc1cccc(Nc2nc(N)nc(CCl)n2)c1C`, for which the activity in experiment [1] was 99%; in experiment [2], 98.3%.

Turning to `COc1cc(OC)cc(C(=O)Nc2nc3ccccc3[nH]2)c1`, the values for the activity in experiment [1] and in experiment [2] were 55% and 56.8%, respectively.

Turning to `CN(C)CCCN(C(=O)/C=C/c1cccs1)c1nc2c(F)cccc2s1`, the activity in experiment [1] turned out to be 56.7%; in experiment [2], 93%.

Take `COc1ccccc1C(=O)NNC(=O)c1cccc(O)c1`: the activity amounted to 44.2% in experiment [1] and 48.4% in experiment [2].

For `COn1c(SCc2cccc(Cl)c2)nc2ccccc2c1=O`, the values for the activity in experiment [1] and in experiment [2] were 52.4% and 26.3%, respectively.

As for `Cc1ccc(/C(N)=N/OC(=O)c2ccc(C)cc2Cl)cc1`, the figures for the activity in experiment [1] and in experiment [2] were 97.3% and 96.4%, respectively.

On to `CN(C)CCNC(=O)c1cc2c(s1)-c1ccc(Cl)cc1SC2`, for which the values for the activity in experiment [1] and in experiment [2] were 99% and 99.5%, respectively.

For `O=C(CCl)N1CCCC1c1ccc2c(c1)OCCO2` (stereo unspecified), the figures for the activity in experiment [1] and in experiment [2] were 95.6% and 97.8%, respectively.

For `C=Cc1ccc(Cn2c(C)c(C(=O)NCc3ccc(Cl)c(Cl)c3)sc2=O)cc1`, the activity came out at 91.2% in experiment [1] and 68% in experiment [2].

For the molecule `COc1ccccc1C=C1CCc2ccccc2C1=O`, the activity in experiment [1] was determined as 78.4%; in experiment [2] it was 74.3%.

With `Cc1ccc(NC(=O)Cn2ncc(Cl)c(Cl)c2=O)cc1S(=O)(=O)N1CCCCC1`, the activity in experiment [1] was 86.5%; in experiment [2] it was 99.5%.

Consider `CCC(COC)Oc1cc(NCc2ccccc2)c2ncn(C(C)C)c2c1` (stereo unspecified), for which the activity was -8.03% in experiment [1] and -13.1% in experiment [2].

On to `CCC(C)N(CC(=O)Nc1cccc(C)c1C)C(=O)CCl` (stereo unspecified), for which the activity in experiment [1] stood at 99.5%; in experiment [2], 99.3%.

For `CC(C)N1CCc2c(sc(NC(=O)c3ccc([N+](=O)[O-])o3)c2C(N)=O)C1`, the activity in experiment [1] is -2.23%; in experiment [2], 93.5%.

`CN(C)c1ccc(-c2nc3ccccc3c(=O)[nH]2)cc1`: the activity in experiment [1] came out at 91.9%; in experiment [2], 92.5%.

Regarding `O=C(N/N=C\c1ccc(CNS(=O)(=O)c2ccc(Cl)cc2)o1)C(=O)Nc1ccc(Oc2ccccc2)cc1`, the activity worked out at 79.5% in experiment [1] and 91.1% in experiment [2].
